# Pf growth 96h – P. falciparum growth inhibition at 96 hours; P. falciparum luciferase reporter growth, 96 h; Potency, µM (top dose mostly 28.7 µM), most hits filed as inhibitors; 320,000 tested, 6.9% active; AID 504834
#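 P. falciparum expressing integrated firefly luciferase, in erythrocytes at 2% hematocrit, 0.05% parasitemia, incubated with compounds 96 h at 37 C, 5% CO2. Growth inhibition read as loss of luminescence; two-generation exposure targets delayed-death apicoplast inhibitors.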
# HCV inh – HCV inhibition. Huh7.5.1 HCVcc-Cre infection, luciferase reporter, 44 h. Potency, µM (top dose mostly 41.8 µM), usual class: inhibitors. 340,000 tested, 3.4% active. AID 651820
#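 HCVcc-Cre virus at an moi near 0.5 was added right after compound to cells cultured 4 h from seeding (1,000 cells/well). Luciferase activity was determined 44 h later, 15 min after substrate addition at RT.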
# HCMV antiviral – inhibitors of human cytomegalovirus; 410,000 tested, 4.5% active; HFF cells, HCMV-luciferase reporter, 72 h; stronger effect = lower value; AID 1259415; activity change, negative = inhibition, % at 57.5 µM; in the data active = activity change below about -60%; inconclusive = no clear call, values can overlap the other calls; inactive = above about -39%
#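 HFF cells seeded 16 h at 37C, treated with compounds, infected with luciferase-reporter HCMV at MOI 1 PFU/cell; luciferase read at 72 h post infection, normalized to buffer-only and Salinomycin controls.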
# Shiga inhibitor – Shiga toxin inhibition; Vero cells, Shiga toxin protein synthesis inhibition reporter; inhibition, % at 38.7 µM; 290,000 tested, 9.2% active; AID 2315; in the data active = inhibition mostly above about 28%, no sharp cut-off; inactive = mostly below about 43%
# Pf growth 48h – P. falciparum growth inhibition at 48 hours (one generation); P. falciparum luciferase growth in erythrocytes, 48 h; AID 504832; Potency, µM (titrated, usually from 28.7 µM), actives largely listed as inhibitors; 310,000 tested, 5.9% active
#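 Luciferase-expressing parasites in RBCs, 2% Hct / 0.1% parasitemia final; RPMI 1640 + 0.5% Albumax; 37 C, 5% CO2, one generation; luminescence read-out, lower signal = inhibition.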
# CHX counter – counter-screen hit for Shiga toxin inhibitors, cycloheximide. cell reporter, cycloheximide protein synthesis inhibition counterscreen. max response, %. 300,000 tested, 12% active. AID 2314; in the data active = max response mostly above about 13%, no sharp cut-off; inactive = mostly below about 14%; note: read at 38.3 µM for the half of the compounds with a filed dose
# Numbers stand for hits; - = inactive; ? = inconclusive; . = not tested or not shown; + = active, no number; [ ] = another dose, or the depositor's remark. Rows were chosen to be rich in hits. Some 21% of all compounds tested hit in one or more screens of this group. Unless noted, calls come from the whole dose curve; as a rule, active = well fitted inhibition curve with a large enough effect; inconclusive = small, poorly fitted or top-dose-only effect, or another doubt; inactive = no such curve, though single readings can be large or run the other way.
SMILES,Pf growth 96h,HCV inh,HCMV antiviral,Shiga inhibitor,Pf growth 48h,CHX counter
COc1cc(OC)c(NC(=O)C(C)n2c(=O)cc(-c3ccccc3)c3c(C)nn(C)c32)cc1Cl (centres undefined),.,.,-,.,.,.
Cc1ccccc1OCc1nc2ccccc2c(=O)n1/N=C/c1cn[nH]c1-c1ccc(Br)cc1,5.22µM,-,?,-,?,13.0
Cc1ccc(NC(=S)NCC2CCCO2)cc1 (centres undefined),-,-,-,-,.,-
O=C1NC[C@H](CCCCN2C[C@H](Cc3ccccc3)N(CCc3ccccc3)C(=O)C2=O)N(CC2CCCCC2)C1=O,.,.,-,.,.,.
Nc1cccc2c1C(=O)N(CCOc1ccc(F)cc1)C2=O,-,-,-,139.8,-,53.9
Cc1ccc(C(=O)O)cc1Nc1ncnc2sc3c(c12)CCC3,-,-,-,-,-,-
COc1cc(OC)cc(-c2nc(-c3cccc(C)c3)no2)c1,.,.,-,.,.,.
CCOC(=O)CN=C/C(C(=O)Nc1nccs1)=C(/C)O,-,-,-,-,-,-
COc1ccc2nc(NC(=O)CSc3nc4ccccc4o3)sc2c1,?,-,-,133.8,-,40.1
COc1ccc(Nc2cc(C(=O)NCCCN(C)C3CCCCC3)c3ccccc3n2)cc1,.,.,-106.8,.,.,.
CC1CC(C)CN(CCCNC(=O)CN2C(=O)c3cccnc3Oc3ccc(Cl)cc32)C1 (centres undefined),?,-,-,-,10µM,-
C/C(=N\NC(=O)c1c(C)nc2ccccn12)c1ccc(C(C)(C)C)cc1,-,?,-,-,-,-
O=C(C1CCCCC1)N1CCCc2ccccc21,-,-,-,-,.,22
Cc1cc(C)cc(NC(=O)CSc2nnc(-c3ccccc3)n2N)c1,?,-,-,-,-,14
COc1ccc(OC)c2sc(N(CCCN(C)C)C(=O)c3ccc(S(=O)(=O)N4CCc5ccccc5C4)cc3)nc12,?,4µM,.,.,?,.
COc1ccc(CNc2oc(-c3ccc(COc4ccc(Cl)cc4)o3)nc2C#N)cc1,.,.,-,.,.,.
CCCC[n+]1cc(/N=C(\[O-])OC)on1,-,-,-,-,-,-
O=C(c1cc(-c2ccccc2Cl)nc2ccccc12)N1CCN(c2ccccc2O)CC1,4.1µM,?,-,.,9.3µM,.
COc1ccc(NC(=O)N[C@H]2CC[C@@]34CCCN3C(=O)CCC[C@H]4C2Cc2ccccc2)cc1 (some centres undefined),.,.,-,.,.,.
O=C(CSc1oc(-c2ccc(F)cc2)nc1S(=O)(=O)c1ccc(Cl)cc1)c1ccccc1,.,.,-,.,.,.
CC(Oc1ccc(Br)cc1)C(=O)N(C)CC(=O)Nc1ccc(N2CCOCC2)cc1 (centres undefined),-,-[8.37 µM],-,.,-,.
CCOC(=O)N1CCC(N2CC34C=CC(O3)C(C(=O)Nc3ccc(OCC)cc3)C4C2=O)CC1 (centres undefined),?,-,-,-,.,-
O=c1[nH]c(C2CCCN(S(=O)(=O)c3ccccc3Cl)C2)nc2c1nnn2Cc1ccc2c(c1)OCCO2 (centres undefined),13.1µM,-,-,-,?,-
CCN(CC#CCC(O)(c1ccccc1)c1ccccc1)C(C)C,?,-,?,-,8.3µM,-
COc1ccccc1C(=O)Nc1cccc(SC)c1,-,-,-,66.4,-,32.8
SMILES,Pf growth 96h,HCV inh,HCMV antiviral,Shiga inhibitor,Pf growth 48h,CHX counter
O=C(Nc1ccc([N+](=O)[O-])cn1)c1cc(-c2cccc(Cl)c2)nc2ccccc12,-,-,-,-,2.1µM,-
Cc1ccc(N2CCN(C(=O)c3cccn4c(=O)c5ccc(Cl)cc5nc34)CC2C)cc1 (centres undefined),.,.,-,.,.,.
FC(F)(F)C(F)(F)C(F)(F)C(F)(F)C(F)(F)C(F)(F)F,-,.,.,.,-,.
NC(=O)c1cccnc1Nc1ccccc1Cl,-,?,-,56,-,30
COCCNC(=O)c1ccc(-n2c(-c3ccccc3)cc3c2CCCCC3)cc1,.,.,-99.5,.,.,.
C/C(NC(=O)c1cccs1)=C1\C(=O)C[C@@H]2[C@H]1C2(C)C,?,-,-,-,?,15
COc1cccc2cc(C(C)=O)c(=O)oc12,-,-,-,-,-,-
Cc1ccc(SCC(=O)OCC(=O)N(C)CC(=O)Nc2ccccc2Cl)cc1C,-,-,-,-,-,-
Cc1ccc(N=CNc2ccc(C)cc2C)c(C)c1,-,-,-,-,-,-
O=C(Nc1ccccc1)Nc1ccc(F)c([N+](=O)[O-])c1,-,?,?,46,?,45
Cc1ccc(F)c([C@H]2C3C=CCC(c4ccccc4)C3C(=O)N2Cc2ccccc2)c1 (some centres undefined),?,-[8.37 µM],-,-,12µM,-
O=C(N/N=C\c1cccnc1)c1ccc(Cl)s1,?,-,-,-,-,-
CNC[C@H]1Oc2c(NS(=O)(=O)c3cccs3)cccc2C(=O)N([C@H](C)CO)C[C@@H]1C,.,-,-,.,.,.
CCC(=O)c1ccc(OCC(O)CNCc2ccc(F)cc2)cc1 (centres undefined),?,-,-,-,-,-
Oc1ccc(-c2nc(-c3ccccc3)c(-c3ccc(Br)cc3)[nH]2)cc1,.,.,-63,.,.,.
Cn1cc(Cl)c(C(=O)NNC(=S)NC2CCCCC2)n1,-,-,-,54,-,23
CN(Cc1cnn(C)c1)C(=O)c1cc(COc2c(F)cccc2F)on1,-,-,-,-,-,19.0
Nc1nc(N)c2cc(Sc3ccc4ccccc4c3)ccc2n1,?,11.2µM,-84.2,-,0.0074µM,-
COc1ccc(-c2[nH]ncc2C(=O)NCc2cccc(Cl)c2)cc1,.,.,-,.,.,.
O=C(Nc1ccc(C(F)(F)F)cc1)c1cc(S(=O)(=O)NC2CCCCC2)ccc1F,.,.,-,.,.,.
COc1ncnc2c1ncn2CCCN1CCN(c2ncccn2)CC1,.,.,-,.,.,.
Cc1csc(NC(=O)c2ccc(COc3ccccc3)o2)n1,-,-,-,90,-,49
CN(C)c1cccc(C(=O)N(C)C2CCCN(Cc3ccccc3F)C2)c1 (centres undefined),4.1µM,-,-71,-,?,-
Cc1cccc(-c2cccc(NC(=O)C3CCCN(C(=O)c4cccnc4)C3)c2)c1 (centres undefined),?,?,?,-,-,-
O=C(CCl)Nc1cn(-c2ccccc2)nc1-c1ccccc1,?,2.82µM,-95.7,-,?,38.9
SMILES,Pf growth 96h,HCV inh,HCMV antiviral,Shiga inhibitor,Pf growth 48h,CHX counter
CCOc1ccc(OCc2cccc(C(=O)N3CCCCCC3)c2)cc1,-,-,-,+,-,64.8
Cc1ccc2nc3n(c(=O)c2c1)-c1cc2ccccc2cc1C(=O)NC3Cc1ccc(O)cc1 (centres undefined),.,.,-92,.,.,.
N#CCn1cnc2c(oc3ccccc32)c1=O,-,-,.,-,-,13
COc1ccc(CCN(C)C(=O)c2cccc(S(=O)(=O)N3CCN(c4ccc(F)cc4)CC3)c2)cc1OC,.,2.82µM,?,.,.,.
COc1ccc(C(O)c2nc(-c3cccc(F)c3)cs2)cc1 (centres undefined),.,.,-,.,.,.
O=C(c1ccc(Br)cc1)N(c1ccccn1)C1CCCCC1,-,-,-,-,-,-
CCNC(=O)N[C@H]1CC[C@@]23CCCN2C(=O)CCC[C@H]3[C@H]1C,.,.,-,.,.,.
Cc1ccc(CN2CCSc3ccc(C(=O)Nc4cc(C)cc(C)c4)cc32)cc1,.,.,-,.,.,.
